Results: PubChem BioAssay (NCATS)
Inconclusive results are not listed. The source made the active and inactive calls. The call rests on the fitted dose curve; in most records, active means well fitted activation curve with a large enough effect; inconclusive means small, poorly fitted or top-dose-only effect; inactive means no such curve, though single readings can be large or run the other way.

Target: Rap guanine nucleotide exchange factor 4 (Homo sapiens) (UniProt Q8WZA2)
Experiment: Confirmatory qHTS for agonist of cAMP-regulated guanine nucleotide exchange factor 4 (EPAC2) (AID 1645884);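 further: nucleotide exchange releases bodipy-GDP from Rap1 and this lowers its fluorescence; nearly all actives have a fitted effect of over 65% in size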
Details: EPAC2 GEF activity, Rap1B-BODIPY-GDP fluorescence; series mostly up to 154 µM
On the % scale 0 is the no-effect control and ±100 the full control effect.

Sequence of Rap guanine nucleotide exchange factor 4 (Homo sapiens) (Q8WZA2 whole entry, looked up): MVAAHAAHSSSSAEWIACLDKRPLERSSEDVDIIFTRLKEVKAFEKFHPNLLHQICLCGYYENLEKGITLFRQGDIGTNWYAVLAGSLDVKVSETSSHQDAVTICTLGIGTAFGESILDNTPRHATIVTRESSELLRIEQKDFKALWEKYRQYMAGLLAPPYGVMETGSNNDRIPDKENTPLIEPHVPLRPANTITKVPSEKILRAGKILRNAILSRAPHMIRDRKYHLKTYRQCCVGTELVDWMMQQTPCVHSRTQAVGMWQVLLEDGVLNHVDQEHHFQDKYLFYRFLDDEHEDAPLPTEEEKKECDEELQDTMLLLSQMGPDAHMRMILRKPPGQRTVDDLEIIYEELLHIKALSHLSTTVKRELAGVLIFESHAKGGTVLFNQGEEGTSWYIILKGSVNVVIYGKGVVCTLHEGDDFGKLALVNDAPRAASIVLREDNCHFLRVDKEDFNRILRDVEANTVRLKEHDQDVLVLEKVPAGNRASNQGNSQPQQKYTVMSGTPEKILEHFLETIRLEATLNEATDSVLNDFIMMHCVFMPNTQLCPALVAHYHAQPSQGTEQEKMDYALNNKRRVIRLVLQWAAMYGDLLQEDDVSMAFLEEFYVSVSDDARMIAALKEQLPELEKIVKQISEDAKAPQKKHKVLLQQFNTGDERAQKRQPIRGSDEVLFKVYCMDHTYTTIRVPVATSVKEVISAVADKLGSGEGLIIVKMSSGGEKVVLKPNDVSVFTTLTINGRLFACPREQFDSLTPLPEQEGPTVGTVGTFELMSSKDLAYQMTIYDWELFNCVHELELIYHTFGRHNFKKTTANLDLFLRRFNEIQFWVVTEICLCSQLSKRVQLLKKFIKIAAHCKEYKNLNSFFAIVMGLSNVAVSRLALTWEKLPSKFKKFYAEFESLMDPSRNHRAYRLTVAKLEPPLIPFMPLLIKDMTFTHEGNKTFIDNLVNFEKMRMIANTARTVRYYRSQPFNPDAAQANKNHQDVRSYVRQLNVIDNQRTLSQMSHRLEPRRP

Potency, inactive:
Cc1cccc(S(=O)(=O)Nc2ccc(S(=O)(=O)Nc3nccs3)cc2)c1
CCc1nc(Oc2cccc(F)c2)c2oc3ccccc3c2n1
CCOC(=O)c1cc2c(=O)n3ccccc3nc2n(Cc2ccco2)c1=NC(=O)c1c(F)cccc1Cl
COc1ccc(OC)c(NC(=O)CSc2nc(O)cc(=O)n2CC(C)C)c1
COc1cc(NC(=O)c2cccc([N+](=O)[O-])c2)ccc1NC(=O)c1ccco1
O=C1CCC[C@@H]2CC(N(Cc3cc4ccccc4s3)c3ccccc3)C[C@@H]3CCN1[C@H]23 (stereo partly specified)
COc1ccc(C2C=C(c3ccc(Br)cc3)Nc3nnnn32)c(OC)c1 (stereo unspecified)
CC(=O)N1CCC[C@H]1C(=O)NCC1Cc2cc(-c3cccc(OC(F)(F)F)c3)ccc2O1 (stereo partly specified)
CCOc1cc(-c2ccc(OC(=O)c3ccccc3)c(OC)c2)cc(=O)c2c(C)oc(C)c12
CCCOc1ccc(/C=C2/C(=O)ON=C2C)cc1Cl
C#CCN(Cc1nc(N2CCOCC2)c2ccc(Cl)cc2n1)Cc1ccco1
CCOc1cc(CNCCSc2nnnn2C)ccc1OCc1ccc(Cl)cc1Cl
Cc1noc(C)c1COc1ccccc1C(=O)NC(C)c1ccc(Cl)cc1 (stereo unspecified)
CCOC(=O)c1ccc(NC(=O)c2c(NCc3cccs3)sc3c2CCCCC3)cc1
O=C(NNC(=O)c1ccccc1F)c1cccc(-n2cccc2)c1
COC(=O)Cn1c(CN2CCc3ccccc3C2)nc2c1c(=O)n(C)c(=O)n2C
CN(C)c1ccc(C(=O)Nc2sc(Nc3ccccc3)nc2C(N)=O)cc1
O=C(Nc1c(-c2ccc3c(c2)OCO3)[nH][nH]c1=O)c1ccccc1
Cc1ccccc1NC(=O)c1sc2nc(-c3cc4ccccc4oc3=O)[nH]c(=O)c2c1C
Cc1cccc(CN2Cc3cccc4c3[C@H](C=CC4)CC2=O)c1
COc1ccc(C(=O)CSc2nnc(-c3ccco3)c(-c3ccco3)n2)cc1
CN(c1ccccc1)c1ccc(/C=C(/CCC(=O)O)c2nc3ccccc3s2)cc1[N+](=O)[O-]
CC(CNC(=O)c1sc2ncccc2c1-n1cccc1)c1ccccc1 (stereo unspecified)
Cc1ccc(NC(=O)c2sc3nc(-c4ccncc4)ccc3c2N)cc1
O=C(NC1(O)C(=O)c2ccccc2C1=O)c1ccc(C(F)(F)F)cc1
Cc1ccc(N=C2NC(=O)/C(=C/C=C/c3ccco3)S2)cc1

activation, inactive:
CCCC(=O)OC1CC(C)N(C(=O)c2ccccc2)c2ccc(C)cc21 (stereo unspecified) -2.84% [at 17.1 µM, percent relative to cAMP agonist control]
CCCC1=C(C(=O)OCC)C(c2ccco2)C(C#N)=C(N)O1 (stereo unspecified) 2.29% [at 17.1 µM, percent relative to cAMP agonist control]
CC(=O)N1N=C(c2ccc(Cl)cc2)CC1c1ccc([N+](=O)[O-])cc1 (stereo unspecified) 7.36% [at 17.1 µM, percent relative to cAMP agonist control]
CC1=NN(c2ccccc2)C(=O)C1=Cc1ccccc1 -2.46% [at 17.1 µM, percent relative to cAMP agonist control]
CSc1cccc(N2CC(C(=O)Nc3cccc(S(=O)(=O)N4CCCC4)c3)CC2=O)c1 (stereo unspecified) 4.48% [at 17.1 µM, percent relative to cAMP agonist control]
CC(C)Cc1ccc(CN2CCCC(NC(=O)c3cnc4ccccn4c3=O)C2)cc1 (stereo unspecified) 12.4% [at 17.1 µM, percent relative to cAMP agonist control]
O=C(c1ccc(Br)cc1)C(CN1CCOCC1)c1ccccc1 (stereo unspecified) 8.74% [at 17.1 µM, percent relative to cAMP agonist control]
NS(=O)(=O)c1ccc2c(c1)C1C=CCC1C(C1CC=CCC1)N2 (stereo unspecified) 6.51% [at 17.1 µM, percent relative to cAMP agonist control]
CCOC(=O)C1CCc2c(ccc3ccccc23)N1CCC#N (stereo unspecified) 0.813% [at 17.1 µM, percent relative to cAMP agonist control]
CCc1nc2c(OCc3ccc(C(F)(F)F)cc3)cccn2c1N(C)C(=O)C(C)C -0.706% [at 17.1 µM, percent relative to cAMP agonist control]
